According to PubChem BioAssay AID1159580 (chemical genetic matrix, 2015):
Several values for one entry are separate records, joined by “and”; a condition that tells them apart may be missing. Equal values may be shown once. Out of some 5,500 compounds screened, about 2,000 (36%) were called active. Roughly 18% stayed inconclusive and do not appear here. Rule as the data show it: active = normalized growth mostly below about 0.91 (no sharp cut-off); inconclusive = no clear call, values can overlap the other calls; inactive = mostly above about 0.92. Some of the results follow.

Assay: chemical genetic growth profiling, strain panel (AID 1159580);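 also: tested at 20 µM; growth read once vehicle control cultures reached saturation at 30 °C; 1 = growth at the plate median or of vehicle wells; lower values mean less growth of the strain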
Details: S. cerevisiae deletion strains, growth OD

Measured: normalized growth

CC(N=C(NC#N)Nc1ccncc1)C(C)(C)C (configuration not stated)
inactive: locus YAL013W, strain DEP1, active compounds read low 1.01 | locus YAL021C, strain ccr4, active compounds read low 0.988 | locus YAL026C, strain drs2, active compounds read low 0.997 | locus YAL030W, strain snc1, active compounds read low 0.988 | locus YAL040C, strain CLN3, active compounds read low 0.983 | locus YBL061C, strain skt5, active compounds read low 0.986 | locus YBR009C, strain hhf1, active compounds read low 1.01 | locus YBR021W, strain FUR4, active compounds read low 1.02 | locus YBR023C, strain chs3, active compounds read low 0.98 | locus YBR171W, strain sec66, active compounds read low 0.958 | locus YBR229C, strain ROT2, active compounds read low 1.01 | locus YBR231C, strain swc5, active compounds read low 0.953 | locus YBR279W, strain paf1, active compounds read low 0.994 | locus YCL011C, strain gbp2, active compounds read low 0.989 | locus YCL016C, strain dcc1, active compounds read low 1.02 | locus YCL029C, strain bik1, active compounds read low 1.04 | locus YCL061C, strain MRC1 (second series), active compounds read low 0.999 | locus YCL061C, strain MRC1, active compounds read low 0.951 | locus YCL069W, strain vba3, active compounds read low 0.989 | locus YCR088W, strain abp1, active compounds read low 0.98 | locus YDL005C, strain med2, active compounds read low 0.988 | locus YDL035C, strain GPR1, active compounds read low 0.999 | locus YDL040C, strain nat1, active compounds read low 0.979 | locus YDL074C, strain BRE1, active compounds read low 1.05 | locus YDL101C, strain DUN1, active compounds read low 1.01 | locus YDL134C, strain PPH21, active compounds read low 1.01 | locus YDL185W, strain tfp1, active compounds read low 1.02 | locus YDL192W, strain arf1, active compounds read low 1.01 | locus YDR001C, strain nth1, active compounds read low 0.963 | locus YDR069C, strain doa4, active compounds read low 0.949 | locus YDR101C, strain arx1, active compounds read low 1.01 | locus YDR137W, strain rgp1, active compounds read low 0.97 | locus YDR150W, strain NUM1, active compounds read low 1.02 and 1 | locus YDR159W, strain sac3, active compounds read low 1.01 | locus YDR162C, strain NBP2, active compounds read low 1.01 | locus YDR195W, strain ref2 0.895 | locus YDR297W, strain sur2, active compounds read low 0.971 | locus YDR318W, strain mcm21, active compounds read low 1.02 | locus YDR334W, strain swr1, active compounds read low 0.949 | locus YDR335W, strain msn5, active compounds read low 0.972 | locus YDR363W, strain ESC2, active compounds read low 0.904 | locus YDR388W, active compounds read low 1.02 | locus YDR392W, strain spt3, active compounds read low 1.04 | locus YDR502C, strain sam2, active compounds read low 1.01 | locus YEL003W, strain gim4, active compounds read low 0.967 | locus YEL037C, strain rad23, active compounds read low 0.998 | locus YEL061C, strain CIN8 (second series), active compounds read low 0.974 | locus YEL061C, strain CIN8, active compounds read low 1.01 | locus YER002W, strain NOP16, active compounds read low 1 | locus YER015W, strain faa2, active compounds read low 0.999 | locus YER016W, strain bim1, active compounds read low 0.986 | locus YER110C, active compounds read low 1.02 | locus YER111C, strain swi4, active compounds read low 0.995 | locus YER155C, strain BEM2 (second series), active compounds read low 0.929 | locus YER155C, strain BEM2, active compounds read low 1 | locus YER167W, strain BCK2, active compounds read low 0.996 | locus YFR010W, strain ubp6, active compounds read low 0.964 | locus YGL078C, strain dbp3, active compounds read low 1.01 | locus YGL086W, strain mad1, active compounds read low 1 | locus YGL167C, strain pmr1, active compounds read low 0.961 | locus YGL173C, strain kem1, active compounds read low 0.97 | locus YGL227W, strain vid30, active compounds read low 0.986 | locus YGL240W, strain doc1, active compounds read low 0.945 | locus YGL248W, strain PDE1, active compounds read low 1 | locus YGL253W, strain hxk2, active compounds read low 1.01 | locus YGR078C, strain PAC10, active compounds read low 1.04 and 0.982 | locus YGR135W, strain pre9, active compounds read low 1.03 | locus YGR229C, strain SMI1, active compounds read low 1.02 | locus YGR252W, strain gcn5, active compounds read low 0.967 | locus YHR013C, strain ard1, active compounds read low 0.985 | locus YHR027C, strain rpn1, active compounds read low 0.979 | locus YHR030C, strain SLT2, active compounds read low 1.01 | locus YHR079C, strain IRE1 (second series), active compounds read low 1.02 | locus YHR094C, strain hxt1, active compounds read low 1.02 | locus YHR129C, strain ARP1, active compounds read low 1 | locus YHR142W, strain chs7, active compounds read low 1.02 | locus YHR200W, strain rpn10, active compounds read low 1.02 | locus YIL066C, strain RNR3, active compounds read low 1.02 | locus YIL073C, strain SPO22, active compounds read low 1.02 | locus YIL125W, strain kgd1, active compounds read low 1.01 | locus YIR030C, strain dcg1, active compounds read low 1.02 | locus YJL092W, strain hpr5, active compounds read low 0.976 | locus YJL095W, strain BCK1 (second series), active compounds read low 0.974 | locus YJL095W, strain BCK1, active compounds read low 1.04 | locus YJL115W, strain asf1, active compounds read low 0.971 | locus YJL129C, strain trk1, active compounds read low 0.979 | locus YJL134W, strain LCB3, active compounds read low 1.01 | locus YJL154C, strain vps35, active compounds read low 0.972 | locus YJL164C, strain tpk1, active compounds read low 1.03 | locus YJL166W, strain qcr8, active compounds read low 0.922 | locus YJL168C, strain set2, active compounds read low 1.02 | locus YJL187C, strain SWE1 (second series), active compounds read low 1.03
